Screens as filed in PubChem.
A selection: hits, their analogues and other compounds. The true share with any hit is near 6.1%.
HepG2 tox: kills HepG2 cells in TGF-b inhibitor counter-screen; HepG2 CAGA-GFP viability, ATP luminescence, 18 h; Potency, µM (doses to about 46.1 µM), usual class: cytotoxic; 0.76% of 410,000 active
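CellTiter-Glo luminescence gave cytotoxicity after 18 hours at 37 degrees C. The cells were HepG2 CAGA-GFP in 1% FBS DMEM, stimulated with 500 pg/mL TGF-beta after compound addition. %Activity was normalised to no-cell wells (complete cell-killing) and DMSO (no toxicity), and curves were fitted and classified.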
RORg inh: ROR gamma (mouse) transcription inhibition; P51450; Drosophila S2 Gal4-RORgamma UAS-luciferase reporter, 20 h; Potency, µM (titrated, usually from 53.6 µM), hits mostly inhibitors; 5.4% of 310,000 active; also: nearly all actives have a fitted effect of over 60% in size
Target sequence (P51450 whole entry, looked up, the tested form may be a part): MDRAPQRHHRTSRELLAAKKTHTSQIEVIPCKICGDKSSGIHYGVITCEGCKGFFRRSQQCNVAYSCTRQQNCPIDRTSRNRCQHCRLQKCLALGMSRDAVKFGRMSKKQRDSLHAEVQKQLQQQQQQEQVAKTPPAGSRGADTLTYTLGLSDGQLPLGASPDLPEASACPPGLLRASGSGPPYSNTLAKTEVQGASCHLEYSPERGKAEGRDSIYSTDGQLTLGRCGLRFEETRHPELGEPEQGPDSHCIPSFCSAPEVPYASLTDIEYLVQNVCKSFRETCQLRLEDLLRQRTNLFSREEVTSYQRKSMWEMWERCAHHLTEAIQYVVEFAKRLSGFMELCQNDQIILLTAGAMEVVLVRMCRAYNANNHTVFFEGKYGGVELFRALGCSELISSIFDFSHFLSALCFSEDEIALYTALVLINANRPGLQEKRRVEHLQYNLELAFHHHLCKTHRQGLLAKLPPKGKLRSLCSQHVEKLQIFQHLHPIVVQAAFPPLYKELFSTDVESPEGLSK
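Using a luciferase readout, inhibitors were identified by reduced reporter activity in Drosophila cells coexpressing a copper-inducible Gal4–ROR gamma fusion and UAS-driven Photinus luciferase, incubated 20 hr after 700 uM copper sulfate.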
TGFb SMAD3 inh: inhibitors of TGF-b signaling; HepG2 CAGA-GFP TGF-b/SMAD3 reporter, GFP fluorescence, 18 h; TGF-beta stimulated, 500 pg/mL final; Potency, µM (doses to about 46.1 µM), actives largely listed as inhibitors; 1.2% of 410,000 active; AID 588855; also: nearly all actives have a fitted effect of over 65% in size
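TGF-beta reporter screen: HEPG2 CAGA-GFP, 1% FBS, 500 pg/mL TGF-beta final, 18 h; per-cell GFP summed per well; curves fitted and categorized by class.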
Gal4-VP16 FLuc: inhibits Gal4-VP16 luciferase reporter, ROR gamma counter-screen; Drosophila S2 Gal4-VP16 UAS-luciferase, luminescence, 20 h; Potency, µM (top dose mostly 53.6 µM), usual class: inhibitors; 3.5% of 310,000 active;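 also: Gal4-VP16 expression switched on by copper sulfate through the metallothionein promoter; nearly all actives have a fitted effect of over 50% in size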
ATXN viability: cell viability loss in ATXN counter-screen | S2 cells (HEK-293 line with an ATXN2-luciferase reporter) viability, CellTiter-Fluor protease fluorescence, 24 h | Potency, µM (titrated, usually from 56.7 µM), hits mostly cytotoxic | 0.49% of 400,000 active | AID 651635; also: nearly all actives have a fitted effect of over 40% in size
ATXN2 expr inh: reduces ATXN2 reporter expression in HEK-293 cells; Potency, µM (titrated, usually from 57 µM), hits mostly inhibitors; 0.72% of 360,000 active; HEK-293 ATXN2-luciferase reporter, luminescence, 24 h; also: nearly all actives have a fitted effect of over 55% in size
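ATXN2-luciferase reporter cells (luciferase flanked by upstream and downstream ATXN2 gene portions) were treated 24 h at 37 °C with compounds at up to 57 uM. SteadyGlo luminescence gave expression; GF-AFC fluorescence gave viability.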
A number is an active result; i = inactive; ? = inconclusive; nt = no result given; ! = not confirmed by another sample; [ ] = another dose, or the depositor's remark. Calls follow the shape of the dose curve; as a rule, active = well fitted curve in the direction sought with a large enough effect; inconclusive = small, poorly fitted or top-dose-only effect, or another doubt; inactive = no such curve, though single readings can be large; an effect the other way counts as inactive or inconclusive.

SMILES	HepG2 tox	RORg inh	TGFb SMAD3 inh	Gal4-VP16 FLuc	ATXN viability	ATXN2 expr inh
O=C(CN1C(=O)CCC1=O)Nc1nc(-c2ccccn2)cs1	i	i	i	i	i	i
CCC1CN(CCNC(=O)C(C)(C)O)Cc2cc(OC)ccc2O1 (centres undefined)	nt	nt	nt	nt	i	nt
Fc1ccc(-[n+]2nc(Nc3ccccc3)sc2-c2c(Cl)cccc2Cl)cc1	11µM	i	?	i	nt	?
Cc1noc(C)c1-c1ccc2ncnc(NCc3ccc(F)cc3)c2c1	nt	i	nt	i	nt	nt
CC(=O)Nc1nonc1-c1nnc(SCC(=O)Nc2ccc(C)cc2)n1-c1ccccc1	i	nt	i	nt	?	i
Cc1c(-c2n[nH]c(=S)n2-c2ccc(Br)cc2)nnn1-c1ccc(Cl)cc1	i	i	i	i[10 µM]	i	i
COc1ccc(-c2noc(Cn3c(=O)c4ccccc4n(CC(=O)Nc4cccc(OC)c4)c3=O)n2)cc1	i	nt	i	nt	i	i
Cc1ccc(-c2nc3cccnc3s2)cc1NC(=O)C1c2ccccc2Oc2ccccc21	i	12.6µM	i	11.2µM	i	i
CCCCN=C1NC(=O)C(CC(=O)Nc2ccc(Cl)cc2)S1 (centres undefined)	i	i	i	i	i	i
O=C(/C=C/Nc1ccccc1)c1ccccc1	i	i	i	i	i	i
Cc1cccc(Oc2ccc(Cl)cc2N)c1	20µM	i	i	?	i	i
Fc1cccc(CN2CCc3nc(Nc4ccc5c(c4)OCCO5)ncc3C2)c1F	i	nt	?	nt	?	?
CCC(CC)c1nnc(NC(=O)c2ccc3ccccc3n2)s1	i	3.5µM	i	10µM	i	i
COc1cccc(-n2c(=O)c3sccc3n(Cc3cc(=O)n4cc(Cl)ccc4n3)c2=O)c1	i	nt	?	nt	nt	nt
CCCCc1ccc(N/C(N)=N/c2nc(C)cc(C)n2)cc1	15.8µM	i	?	?	i	?
COc1ccc(-n2c(SCc3ccccn3)nc3c(c2=O)SCC3)cc1OC	20µM	i	i	i	i	i
CCc1ccc(CNC(=O)Cn2nc(C)c3nn(-c4ccc(Cl)cc4)c(C)c3c2=O)cc1	i	nt	i	nt	nt	nt
Cc1cccc(/C(N)=N/OC(=O)c2ccc(Br)o2)c1	i	13µM	i	?	i	i
CCn1c(-c2ccccc2F)nc2cc(C(=O)N3CCCC(CO)C3)cc(NC(C)=O)c21 (centres undefined)	nt	nt	nt	nt	i	nt
CCOc1ccccc1CNc1ccc2cc(S(=O)(=O)N3CCC(C)CC3)ccc2n1	i	nt	i	nt	i	i
Cc1cc(C)c(NC(=O)CSc2nc3nc(C)cc(C)n3n2)c(C)c1	i	nt	i	nt	i	i
Cc1ccc2nc(-c3cc(N)cc(N)c3)oc2c1	i	2.8µM	i	?	?	?
Cc1nc2ccc(-c3nc4ccc(N)cc4[nH]3)cc2[nH]1	i	11.2µM	?	8.91µM	?	?
COc1ccc(C(=O)Nc2nc3ccccc3[nH]2)cc1S(=O)(=O)N1CCOCC1	i	?	i	i	i	i
Cc1ccc(-c2nnc(Nc3ccc(C(N)=O)cc3)c3ccccc23)cc1S(=O)(=O)NCC1CCCO1 (centres undefined)	i	i	i	i	i	i
SMILES	HepG2 tox	RORg inh	TGFb SMAD3 inh	Gal4-VP16 FLuc	ATXN viability	ATXN2 expr inh
COc1cc(NC(=O)CN2C(=O)c3ccccc3Sc3ccc(C(=O)N4CCCC4)cc32)cc(OC)c1	i	nt	i	nt	i	i
S=C(Nc1ccc(Cl)cc1)NC1CCN(Cc2ccccc2)CC1	i	18µM	?	?	i	?
CO[C@@H]1COC(=O)[C@H](COCc2ccccc2)NC(=O)C/C=C\[C@@H](C)[C@H](OC)COC(=O)[C@@H](C)NC(=O)C/C=C\[C@H]1C	nt	i[10 µM]	nt	i[10 µM]	nt	nt
Cc1ccc(-c2nnc(N3CCN(C(=O)COc4ccccc4)CC3)c3ccccc23)cc1	i	i	?	i	i	?
O=C(c1ccc(Cn2c(=O)[nH]c3ccccc3c2=O)cc1)N1CCN(c2ccccn2)CC1	i	i	?	i	i	i
O=C(/C=C/c1cccc(O)c1)c1cccnc1	i	8.9µM	?	?	?	i
CCOCCCn1c(=N)c(C(=O)NC2CCCCC2)cc2c(=O)n3ccccc3nc21	i	nt	i	nt	nt	i
Cc1cc(O)c(C(C)C)cc1NC(=O)Nc1ccc([N+](=O)[O-])cc1	i	nt	i	nt	i	i
CCOc1ccc(N(c2nc(-c3ccc(OC)c(OC)c3)no2)c2nc(-c3ccc(OC)c(OC)c3)no2)cc1	i	nt	i	nt	i	i
COc1cc(=O)n2c(c1C(=O)NCc1ccco1)CCN(Cc1cccc(C(F)(F)F)c1)CC2	nt	nt	nt	nt	i	nt
O=C(c1ccc2c(=O)n(Cc3ccc(Cl)cc3)c(=S)[nH]c2c1)N1CCCC1	i	5.01µM	i	?	i	i
COc1cc2c(cc1OC)C(=O)CC2	nt	nt	nt	nt	i	i
COc1cc([N+](=O)[O-])cc(/C=N/NC(=O)C(C)Nc2cccc(C)c2)c1O (centres undefined)	i	0.89µM	i	1.1µM	i	i
Cc1nc([N+](=O)[O-])c(Br)n1CC(=O)c1ccc(Cl)cc1	i	10µM	?	?	?	?
Cc1ccc2c(CC(=O)Nc3ccc(S(=O)(=O)N4CCCCC4)cc3)coc2c1C	i	nt	i	nt	i	?
CCCN(CCC)S(=O)(=O)c1ccc(Cl)c([N+](=O)[O-])c1	i	i	?	i	24µM	?
COc1ccc(NCc2nc3ccccc3n2CCOc2ccccc2)cc1	i	16µM	i	i	i	i
O=C(c1ccccc1)N1CCN(C2CCCCCC2)CC1	i	i	i	i	i	i
O=C(Nc1ccncc1)c1cc([N+](=O)[O-])ccc1Cl	nt	8.9µM	nt	?	nt	nt
O=C(/C=C/c1ccco1)Nc1scc(-c2ccccc2)c1C(=O)O	i	10µM	i	?	i	?
CC(=O)c1ccc(N2CCN(C(=S)Nc3ccc(Oc4ccccc4)cc3)CC2)cc1	i	3.2µM	?	4.5µM	i	?
Cc1cnc(CNc2nc(-c3ccc(N(C)C)cc3)nc3ccccc23)cn1	nt	?	nt	11µM	nt	nt
CCOC(=O)N1CCN(C(=S)NC(=O)c2ccc(F)cc2)CC1	i	2µM	i	3.5µM	i	i
O=c1c2cn[nH]c2nc(SCc2c(F)cccc2F)n1-c1ccc(Cl)cc1	i	i	16µM!	i	i	i
Nc1[nH]n2c(=O)cc(-c3ccccc3)nc2c1N=Nc1ccc(S(N)(=O)=O)cc1	i	i	i	i	i	i[11.3 µM]
SMILES	HepG2 tox	RORg inh	TGFb SMAD3 inh	Gal4-VP16 FLuc	ATXN viability	ATXN2 expr inh
CCN(CC)c1cc(C)c2cc(NC(=O)/C=C/c3ccc(C)cc3)ccc2n1	i	nt	i	nt	i	i
COc1ccc(OC)c(C2=Nn3c(nnc3-c3ccccc3OC)SC2)c1	nt	i	nt	i	nt	nt
CCc1ccc(Nc2n[n+](-c3ccccc3)c(-c3c(Cl)cccc3Cl)s2)cc1	i	11µM	7.1µM	?	10µM	10µM
CC1CN(C(=O)N2CCC(C(=O)NCc3ccccc3F)CC2)c2cc(Cl)ccc2O1 (centres undefined)	i	nt	i	nt	nt	nt
Cc1sc2nc(SCc3ccc(C(=O)O)cc3)n(Cc3ccco3)c(=O)c2c1C	i	i	i	i	?	?
CO[C@H]1C[C@H](O[C@H]2[C@H](C)O[C@@H](O[C@@H]3/C(C)=C/C[C@@H]4C[C@@H](C[C@]5(C=C[C@H](C)[C@@H](C6CCCCC6)O5)O4)OC(=O)[C@@H]4C=C(C)[C@@H](O)[C@H]5OC/C(=C\C=C\[C@@H]3C)[C@]54O)C[C@@H]2OC)O[C@@H](C)[C@@H]1O	nt	nt	nt	nt	3.2µM	nt
